# Columns and labels:
# Assay in all cases: DAPPL (digital affinity profiling via proximity ligation, sequencing); 10 mM Tris-HCl pH 7.5, 50 mM NaCl, 1 mM DTT, 4% glycerol, room temperature, 30 min; GST-TFs on glutathione beads, 16-mer random dsDNA library, 0.1% formaldehyde crosslink after washing; high values mean tight binding
# FLI1 = target: T1, FLI1 (Homo sapiens, UniProt Q01543 1-452); conditions: protein: recombinant; tags: N-terminal GST; dsDNA, one strand shown
# T1 sequence: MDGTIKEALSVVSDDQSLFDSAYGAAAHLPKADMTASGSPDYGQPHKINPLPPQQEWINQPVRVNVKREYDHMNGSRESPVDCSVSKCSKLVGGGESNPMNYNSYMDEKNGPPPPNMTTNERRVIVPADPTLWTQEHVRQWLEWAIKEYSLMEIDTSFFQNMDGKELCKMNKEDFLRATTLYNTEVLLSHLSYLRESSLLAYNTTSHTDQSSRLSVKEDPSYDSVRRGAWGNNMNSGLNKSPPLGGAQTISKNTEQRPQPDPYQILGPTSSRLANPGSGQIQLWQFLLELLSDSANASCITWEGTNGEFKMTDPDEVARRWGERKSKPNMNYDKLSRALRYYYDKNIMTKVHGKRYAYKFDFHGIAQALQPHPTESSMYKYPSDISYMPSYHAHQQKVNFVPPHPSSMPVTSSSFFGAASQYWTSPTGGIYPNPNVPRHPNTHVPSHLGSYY
# Method in brief: (§1)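 A tag-only sample was pooled with DNA-barcoded human transcription factors that had been expressed in yeast as GST fusions and captured on glutathione beads. The pools were incubated for 30 min at room temperature with 200 nmole of a random double-stranded 16-mer DNA library in Tris/NaCl/DTT/glycerol buffer, then washed, crosslinked with 0.1% formaldehyde, proximity-ligated (BsaI/T4 ligase, 1 h, 37 °C), PCR-amplified and sequenced on an Illumina NextSeq500. Binding signal is each hexamer's read frequency for a factor divided by its frequency for the tag-only sample.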
# ELK1 = target: T2, ELK1 (Homo sapiens, UniProt P19419 1-428); conditions: protein: recombinant; tags: N-terminal GST; dsDNA, one strand shown
# T2 sequence: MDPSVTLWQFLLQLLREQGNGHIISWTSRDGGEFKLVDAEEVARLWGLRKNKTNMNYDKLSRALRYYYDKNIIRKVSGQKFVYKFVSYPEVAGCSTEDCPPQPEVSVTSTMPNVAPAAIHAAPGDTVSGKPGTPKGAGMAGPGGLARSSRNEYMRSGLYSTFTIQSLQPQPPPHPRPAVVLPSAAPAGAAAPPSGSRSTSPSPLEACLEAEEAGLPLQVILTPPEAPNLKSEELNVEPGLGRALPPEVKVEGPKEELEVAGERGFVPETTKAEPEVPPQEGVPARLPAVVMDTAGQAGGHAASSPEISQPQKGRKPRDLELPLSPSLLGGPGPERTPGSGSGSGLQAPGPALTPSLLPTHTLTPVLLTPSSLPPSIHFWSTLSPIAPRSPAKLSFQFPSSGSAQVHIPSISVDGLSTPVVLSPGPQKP
# Method in brief: as §1
# GABPA = target: T3, GABPA (Homo sapiens, UniProt Q06546 1-454); conditions: protein: recombinant; tags: N-terminal GST; dsDNA, one strand shown
# T3 sequence: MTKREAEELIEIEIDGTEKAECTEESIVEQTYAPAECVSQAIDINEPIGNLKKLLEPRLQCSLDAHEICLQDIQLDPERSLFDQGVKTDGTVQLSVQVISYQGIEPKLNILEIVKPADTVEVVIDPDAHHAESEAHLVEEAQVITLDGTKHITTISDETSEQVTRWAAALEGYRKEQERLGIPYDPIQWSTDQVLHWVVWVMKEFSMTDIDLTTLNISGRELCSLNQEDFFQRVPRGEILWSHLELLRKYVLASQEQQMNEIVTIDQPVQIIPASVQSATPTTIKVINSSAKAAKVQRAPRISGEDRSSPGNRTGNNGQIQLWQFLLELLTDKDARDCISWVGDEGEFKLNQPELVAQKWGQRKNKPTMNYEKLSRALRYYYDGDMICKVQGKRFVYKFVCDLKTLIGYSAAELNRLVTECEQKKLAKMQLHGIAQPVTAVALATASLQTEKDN
# Method in brief: as §1
# ERG = target: T4, ERG (Homo sapiens, UniProt P11308 1-479); conditions: protein: recombinant; tags: N-terminal GST; dsDNA, one strand shown
# T4 sequence: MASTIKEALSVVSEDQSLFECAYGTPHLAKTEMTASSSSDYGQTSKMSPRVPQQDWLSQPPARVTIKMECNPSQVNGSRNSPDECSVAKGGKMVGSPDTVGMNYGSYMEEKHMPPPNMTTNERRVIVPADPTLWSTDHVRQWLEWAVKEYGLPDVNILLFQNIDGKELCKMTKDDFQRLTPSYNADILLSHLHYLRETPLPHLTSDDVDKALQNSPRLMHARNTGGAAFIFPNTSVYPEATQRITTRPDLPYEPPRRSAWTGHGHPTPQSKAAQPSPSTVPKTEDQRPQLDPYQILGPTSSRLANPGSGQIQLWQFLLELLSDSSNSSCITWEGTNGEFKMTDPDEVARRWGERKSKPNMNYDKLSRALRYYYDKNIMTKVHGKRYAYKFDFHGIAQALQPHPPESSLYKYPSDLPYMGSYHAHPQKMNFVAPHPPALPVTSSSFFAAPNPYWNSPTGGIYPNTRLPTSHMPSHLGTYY
# Method in brief: as §1
# ELF1 = ELF1 (Homo sapiens, UniProt P32519 1-619); conditions: protein: recombinant; tags: N-terminal GST; dsDNA, one strand shown
# Chain of ELF1 (P32519 whole entry): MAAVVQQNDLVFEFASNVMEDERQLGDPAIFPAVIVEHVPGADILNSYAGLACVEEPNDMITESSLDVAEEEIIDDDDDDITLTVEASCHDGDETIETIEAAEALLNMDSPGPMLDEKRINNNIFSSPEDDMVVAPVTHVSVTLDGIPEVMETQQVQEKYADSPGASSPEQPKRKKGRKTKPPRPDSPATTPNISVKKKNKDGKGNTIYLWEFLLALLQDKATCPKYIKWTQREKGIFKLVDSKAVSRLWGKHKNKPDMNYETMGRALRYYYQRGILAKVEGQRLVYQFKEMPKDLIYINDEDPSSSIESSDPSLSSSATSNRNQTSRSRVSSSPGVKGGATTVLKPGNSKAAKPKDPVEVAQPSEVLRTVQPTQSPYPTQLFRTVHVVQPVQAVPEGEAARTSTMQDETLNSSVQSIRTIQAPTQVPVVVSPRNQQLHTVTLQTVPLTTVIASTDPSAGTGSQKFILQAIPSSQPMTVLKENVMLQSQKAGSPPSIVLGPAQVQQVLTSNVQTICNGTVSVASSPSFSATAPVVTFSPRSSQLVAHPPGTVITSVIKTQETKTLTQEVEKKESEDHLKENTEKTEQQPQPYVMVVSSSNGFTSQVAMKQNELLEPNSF
# Method in brief: as §1
# EHF = target: T5, EHF (Homo sapiens, UniProt Q9NZC4 1-300); conditions: protein: recombinant; tags: N-terminal GST; dsDNA, one strand shown
# T5 sequence: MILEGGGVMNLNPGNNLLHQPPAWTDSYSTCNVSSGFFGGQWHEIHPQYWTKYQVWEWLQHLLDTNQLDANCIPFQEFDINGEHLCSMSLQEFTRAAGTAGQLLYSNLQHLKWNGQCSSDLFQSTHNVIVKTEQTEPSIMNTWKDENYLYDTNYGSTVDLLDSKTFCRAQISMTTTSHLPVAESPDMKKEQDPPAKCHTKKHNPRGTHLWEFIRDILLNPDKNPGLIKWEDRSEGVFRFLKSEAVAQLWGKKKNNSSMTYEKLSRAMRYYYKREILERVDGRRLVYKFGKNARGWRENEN
# Method in brief: as §1
# SPI1 = SPI1 (Homo sapiens, UniProt P17947 1-270); conditions: protein: recombinant; tags: N-terminal GST; dsDNA, one strand shown
# Method in brief: as §1
# SPIB = SPIB (Homo sapiens, UniProt Q01892 1-262); conditions: protein: recombinant; tags: N-terminal GST; dsDNA, one strand shown
# Chain of SPIB (Q01892 whole entry): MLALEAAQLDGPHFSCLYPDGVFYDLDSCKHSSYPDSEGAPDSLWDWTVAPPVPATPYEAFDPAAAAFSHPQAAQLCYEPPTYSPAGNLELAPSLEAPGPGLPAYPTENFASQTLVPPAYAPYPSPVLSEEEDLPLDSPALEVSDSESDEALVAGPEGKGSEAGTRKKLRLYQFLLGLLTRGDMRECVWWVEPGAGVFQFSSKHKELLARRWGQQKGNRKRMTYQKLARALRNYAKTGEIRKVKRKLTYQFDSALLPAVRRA
# Method in brief: as §1
# ELK3 = target: T6, ELK3 (Homo sapiens, UniProt P41970 1-407); conditions: protein: recombinant; tags: N-terminal GST; dsDNA, one strand shown
# T6 sequence: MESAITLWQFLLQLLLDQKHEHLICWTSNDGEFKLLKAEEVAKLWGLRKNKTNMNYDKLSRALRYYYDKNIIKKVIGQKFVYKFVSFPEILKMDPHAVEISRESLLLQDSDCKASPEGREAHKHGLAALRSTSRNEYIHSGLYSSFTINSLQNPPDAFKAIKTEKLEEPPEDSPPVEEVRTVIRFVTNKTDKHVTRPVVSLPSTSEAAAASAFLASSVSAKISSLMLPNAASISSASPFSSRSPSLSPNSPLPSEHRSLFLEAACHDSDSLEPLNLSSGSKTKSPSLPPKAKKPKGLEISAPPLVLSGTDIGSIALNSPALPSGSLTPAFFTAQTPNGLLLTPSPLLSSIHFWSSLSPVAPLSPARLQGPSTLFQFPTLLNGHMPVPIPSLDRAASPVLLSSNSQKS
# Method in brief: as §1
# FEV = target: T7, FEV (Homo sapiens, UniProt Q99581 1-238); conditions: protein: recombinant; tags: N-terminal GST; dsDNA, one strand shown
# T7 sequence: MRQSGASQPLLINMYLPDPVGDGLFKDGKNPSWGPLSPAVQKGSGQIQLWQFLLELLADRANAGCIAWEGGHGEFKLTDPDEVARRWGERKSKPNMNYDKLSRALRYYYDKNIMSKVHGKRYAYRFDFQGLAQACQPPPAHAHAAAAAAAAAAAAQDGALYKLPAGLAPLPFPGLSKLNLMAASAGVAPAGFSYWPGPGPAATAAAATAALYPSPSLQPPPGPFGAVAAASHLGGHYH
# Method in brief: as §1
# ETV5 = ETV5 (Homo sapiens, UniProt P41161 1-510); conditions: protein: recombinant; tags: N-terminal GST; dsDNA, one strand shown
# Chain of ETV5 (P41161 whole entry): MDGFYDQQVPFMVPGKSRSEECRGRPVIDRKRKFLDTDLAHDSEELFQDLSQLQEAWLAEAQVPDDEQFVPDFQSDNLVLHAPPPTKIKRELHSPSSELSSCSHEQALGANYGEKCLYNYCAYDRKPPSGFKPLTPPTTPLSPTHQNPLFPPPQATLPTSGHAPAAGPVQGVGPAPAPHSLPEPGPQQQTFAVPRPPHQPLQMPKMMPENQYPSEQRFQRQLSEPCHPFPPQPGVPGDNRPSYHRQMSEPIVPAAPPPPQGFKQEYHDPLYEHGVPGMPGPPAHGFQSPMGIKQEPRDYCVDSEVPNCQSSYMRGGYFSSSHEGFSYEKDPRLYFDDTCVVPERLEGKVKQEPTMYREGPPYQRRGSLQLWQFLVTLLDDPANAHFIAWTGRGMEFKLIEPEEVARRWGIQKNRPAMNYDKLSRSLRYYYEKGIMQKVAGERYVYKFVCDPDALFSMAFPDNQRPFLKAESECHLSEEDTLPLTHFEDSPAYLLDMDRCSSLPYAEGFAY
# Method in brief: as §1
# HSF1 = HSF1 (Homo sapiens, UniProt Q00613 1-529); conditions: protein: recombinant; tags: N-terminal GST; chain copies: 3; dsDNA, one strand shown
# Chain of HSF1 (Q00613 whole entry): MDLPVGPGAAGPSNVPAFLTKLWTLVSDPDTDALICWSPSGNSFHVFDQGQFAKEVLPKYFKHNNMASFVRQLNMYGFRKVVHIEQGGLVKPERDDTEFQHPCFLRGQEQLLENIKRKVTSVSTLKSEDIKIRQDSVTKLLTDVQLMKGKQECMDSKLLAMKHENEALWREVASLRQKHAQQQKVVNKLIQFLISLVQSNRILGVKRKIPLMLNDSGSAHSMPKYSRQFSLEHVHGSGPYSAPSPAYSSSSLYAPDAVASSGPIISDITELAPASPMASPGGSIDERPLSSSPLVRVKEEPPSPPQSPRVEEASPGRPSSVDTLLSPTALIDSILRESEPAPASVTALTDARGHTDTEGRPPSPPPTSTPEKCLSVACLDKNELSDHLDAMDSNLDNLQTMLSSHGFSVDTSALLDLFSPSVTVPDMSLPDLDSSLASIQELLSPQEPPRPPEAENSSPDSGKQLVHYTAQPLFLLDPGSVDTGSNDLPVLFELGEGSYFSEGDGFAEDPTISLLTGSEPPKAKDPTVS
# Method in brief: as §1
# SPIC = target: T8, SPIC (Homo sapiens, UniProt Q8N5J4 1-248); conditions: protein: recombinant; tags: N-terminal GST; dsDNA, one strand shown
# T8 sequence: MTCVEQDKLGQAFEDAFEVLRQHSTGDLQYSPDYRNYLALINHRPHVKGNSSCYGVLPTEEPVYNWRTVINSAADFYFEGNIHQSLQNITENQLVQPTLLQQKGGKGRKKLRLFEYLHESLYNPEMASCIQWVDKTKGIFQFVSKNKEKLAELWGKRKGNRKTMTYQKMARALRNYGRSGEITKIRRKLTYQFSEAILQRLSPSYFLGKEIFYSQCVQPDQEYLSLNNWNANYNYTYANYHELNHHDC
# Method in brief: as §1
# ELF4 = ELF4 (Homo sapiens, UniProt Q99607 1-663); conditions: protein: recombinant; tags: N-terminal GST; dsDNA, one strand shown
# Chain of ELF4 (Q99607 whole entry): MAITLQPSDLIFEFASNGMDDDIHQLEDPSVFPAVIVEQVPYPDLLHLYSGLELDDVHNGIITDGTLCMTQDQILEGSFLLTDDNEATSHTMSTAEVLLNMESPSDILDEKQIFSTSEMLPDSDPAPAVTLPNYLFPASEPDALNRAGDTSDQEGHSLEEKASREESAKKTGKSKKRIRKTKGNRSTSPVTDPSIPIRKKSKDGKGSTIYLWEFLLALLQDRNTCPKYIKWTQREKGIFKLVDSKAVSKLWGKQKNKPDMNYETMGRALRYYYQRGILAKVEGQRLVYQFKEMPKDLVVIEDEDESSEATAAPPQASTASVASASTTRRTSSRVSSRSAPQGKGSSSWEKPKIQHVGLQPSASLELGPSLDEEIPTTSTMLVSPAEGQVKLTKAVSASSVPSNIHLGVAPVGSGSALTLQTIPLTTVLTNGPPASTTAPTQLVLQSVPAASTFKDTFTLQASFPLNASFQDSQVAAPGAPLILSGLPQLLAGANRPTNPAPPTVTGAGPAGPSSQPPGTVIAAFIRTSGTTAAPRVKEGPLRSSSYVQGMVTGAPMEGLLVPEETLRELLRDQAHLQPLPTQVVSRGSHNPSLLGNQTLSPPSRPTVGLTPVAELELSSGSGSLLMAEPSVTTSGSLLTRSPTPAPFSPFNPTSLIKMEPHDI
# Method in brief: as §1
# ELK4 = target: T9, ELK4 (Homo sapiens, UniProt P28324-2 1-405); conditions: protein: recombinant; tags: N-terminal GST; dsDNA, one strand shown
# T9 sequence: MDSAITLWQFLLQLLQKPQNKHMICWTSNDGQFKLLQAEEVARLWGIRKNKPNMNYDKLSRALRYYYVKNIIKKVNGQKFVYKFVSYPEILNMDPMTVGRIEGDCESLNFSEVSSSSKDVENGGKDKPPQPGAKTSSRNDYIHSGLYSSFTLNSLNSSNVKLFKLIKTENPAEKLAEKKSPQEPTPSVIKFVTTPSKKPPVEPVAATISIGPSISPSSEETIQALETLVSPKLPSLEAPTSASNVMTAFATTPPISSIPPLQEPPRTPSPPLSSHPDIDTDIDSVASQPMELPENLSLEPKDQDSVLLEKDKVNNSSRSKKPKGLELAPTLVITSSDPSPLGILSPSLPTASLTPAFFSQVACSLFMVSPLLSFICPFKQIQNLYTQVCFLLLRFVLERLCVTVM
# Method in brief: as §1
# ETV2 = target: T10, ETV2 (Homo sapiens, UniProt O00321 1-342); conditions: protein: recombinant; tags: N-terminal GST; dsDNA, one strand shown
# T10 sequence: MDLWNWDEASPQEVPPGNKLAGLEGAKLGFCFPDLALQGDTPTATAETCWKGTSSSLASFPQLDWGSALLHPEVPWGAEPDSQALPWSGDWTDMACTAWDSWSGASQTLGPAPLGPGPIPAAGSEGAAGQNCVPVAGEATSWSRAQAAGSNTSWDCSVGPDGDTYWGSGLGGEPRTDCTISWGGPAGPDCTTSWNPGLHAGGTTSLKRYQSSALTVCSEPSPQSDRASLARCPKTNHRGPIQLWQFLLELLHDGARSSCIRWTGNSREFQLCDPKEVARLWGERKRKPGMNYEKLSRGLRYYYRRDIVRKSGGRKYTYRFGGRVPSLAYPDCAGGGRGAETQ
# Method in brief: as §1
# ELF3 = target: T11, ELF3 (Homo sapiens, UniProt P78545 1-371); conditions: protein: recombinant; tags: N-terminal GST; dsDNA, one strand shown
# T11 sequence: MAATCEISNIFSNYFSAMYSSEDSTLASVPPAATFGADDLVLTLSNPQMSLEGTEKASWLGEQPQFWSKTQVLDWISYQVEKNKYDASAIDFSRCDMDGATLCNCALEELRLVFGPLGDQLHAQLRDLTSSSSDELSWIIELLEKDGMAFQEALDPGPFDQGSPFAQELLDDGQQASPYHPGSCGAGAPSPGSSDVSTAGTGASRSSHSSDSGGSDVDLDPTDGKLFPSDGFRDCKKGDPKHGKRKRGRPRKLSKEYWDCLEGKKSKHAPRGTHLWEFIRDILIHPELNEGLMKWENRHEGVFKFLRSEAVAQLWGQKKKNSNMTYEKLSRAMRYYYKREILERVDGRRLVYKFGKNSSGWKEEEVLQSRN
# Method in brief: as §1
# CRX = CRX (Homo sapiens, UniProt O43186 1-299); conditions: protein: recombinant; tags: N-terminal GST; dsDNA, one strand shown
# Chain of CRX (O43186 whole entry): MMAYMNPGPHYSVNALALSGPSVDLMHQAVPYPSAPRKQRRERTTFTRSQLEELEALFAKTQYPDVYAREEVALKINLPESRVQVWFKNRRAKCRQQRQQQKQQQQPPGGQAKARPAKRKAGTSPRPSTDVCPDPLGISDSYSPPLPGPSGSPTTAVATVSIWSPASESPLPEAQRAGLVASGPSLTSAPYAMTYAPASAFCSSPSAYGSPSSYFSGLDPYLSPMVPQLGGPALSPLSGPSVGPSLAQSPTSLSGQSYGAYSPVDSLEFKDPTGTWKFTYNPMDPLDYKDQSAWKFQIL
# Method in brief: as §1
# ETV1 = ETV1 (Homo sapiens, UniProt P50549 1-477); conditions: protein: recombinant; tags: N-terminal GST; dsDNA, one strand shown
# Chain of ETV1 (P50549 whole entry): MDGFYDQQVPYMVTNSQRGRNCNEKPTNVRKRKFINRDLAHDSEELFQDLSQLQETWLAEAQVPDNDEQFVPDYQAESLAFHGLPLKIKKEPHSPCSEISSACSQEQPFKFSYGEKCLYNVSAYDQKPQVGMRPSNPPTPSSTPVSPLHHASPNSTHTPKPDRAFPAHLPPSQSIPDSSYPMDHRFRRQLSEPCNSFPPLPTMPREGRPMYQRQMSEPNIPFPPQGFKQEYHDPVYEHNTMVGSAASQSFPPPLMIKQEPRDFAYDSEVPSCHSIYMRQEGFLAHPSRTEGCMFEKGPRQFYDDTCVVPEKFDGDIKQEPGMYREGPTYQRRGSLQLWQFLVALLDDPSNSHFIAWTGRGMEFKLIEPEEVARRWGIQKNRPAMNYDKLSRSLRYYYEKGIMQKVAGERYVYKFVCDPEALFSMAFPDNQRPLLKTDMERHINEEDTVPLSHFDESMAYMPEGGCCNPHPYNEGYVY
# Method in brief: as §1
sequence,measurement,setting,value
TTGACA,binding signal,FLI1,"1.38 fold enrichment (6-mer frequency, TF over GST control)"
same,binding signal,ELK1,"1.37 fold enrichment (6-mer frequency, TF over GST control)"
same,binding signal,GABPA,"1.44 fold enrichment (6-mer frequency, TF over GST control)"
same,binding signal,ERG,"1.34 fold enrichment (6-mer frequency, TF over GST control)"
same,binding signal,ELF1,"1.37 fold enrichment (6-mer frequency, TF over GST control)"
same,binding signal,EHF,"1.29 fold enrichment (6-mer frequency, TF over GST control)"
same,binding signal,SPI1,"1.25 fold enrichment (6-mer frequency, TF over GST control)"
same,binding signal,SPIB,"1.28 fold enrichment (6-mer frequency, TF over GST control)"
same,binding signal,ELK3,"1.28 fold enrichment (6-mer frequency, TF over GST control)"
same,binding signal,FEV,"1.34 fold enrichment (6-mer frequency, TF over GST control)"
same,binding signal,ETV5,"1.28 fold enrichment (6-mer frequency, TF over GST control)"
same,binding signal,HSF1,"1.19 fold enrichment (6-mer frequency, TF over GST control)"
same,binding signal,SPIC,"1.21 fold enrichment (6-mer frequency, TF over GST control)"
same,binding signal,ELF4,"1.3 fold enrichment (6-mer frequency, TF over GST control)"
same,binding signal,ELK4,"1.47 fold enrichment (6-mer frequency, TF over GST control)"
same,binding signal,ETV2,"1.36 fold enrichment (6-mer frequency, TF over GST control)"
same,binding signal,ELF3,"1.51 fold enrichment (6-mer frequency, TF over GST control)"
same,binding signal,CRX,"1.22 fold enrichment (6-mer frequency, TF over GST control)"
same,binding signal,ETV1,"1.33 fold enrichment (6-mer frequency, TF over GST control)"

# Source: PMC7862700, “An all-to-all approach to the identification of sequence-specific readers for epigenetic DNA modifications on cytosine”
